In ChEMBL document CHEMBL2218924, “A broad activity screen in support of a chemogenomic map for kinase signalling research and drug discovery” (Biochem J, 2013):

Tests used:
[1] = biological target: T1, Ephrin type-A receptor 3 (Homo sapiens) (UniProt P29320); settings: at 10 µM
T1 sequence (whole entry): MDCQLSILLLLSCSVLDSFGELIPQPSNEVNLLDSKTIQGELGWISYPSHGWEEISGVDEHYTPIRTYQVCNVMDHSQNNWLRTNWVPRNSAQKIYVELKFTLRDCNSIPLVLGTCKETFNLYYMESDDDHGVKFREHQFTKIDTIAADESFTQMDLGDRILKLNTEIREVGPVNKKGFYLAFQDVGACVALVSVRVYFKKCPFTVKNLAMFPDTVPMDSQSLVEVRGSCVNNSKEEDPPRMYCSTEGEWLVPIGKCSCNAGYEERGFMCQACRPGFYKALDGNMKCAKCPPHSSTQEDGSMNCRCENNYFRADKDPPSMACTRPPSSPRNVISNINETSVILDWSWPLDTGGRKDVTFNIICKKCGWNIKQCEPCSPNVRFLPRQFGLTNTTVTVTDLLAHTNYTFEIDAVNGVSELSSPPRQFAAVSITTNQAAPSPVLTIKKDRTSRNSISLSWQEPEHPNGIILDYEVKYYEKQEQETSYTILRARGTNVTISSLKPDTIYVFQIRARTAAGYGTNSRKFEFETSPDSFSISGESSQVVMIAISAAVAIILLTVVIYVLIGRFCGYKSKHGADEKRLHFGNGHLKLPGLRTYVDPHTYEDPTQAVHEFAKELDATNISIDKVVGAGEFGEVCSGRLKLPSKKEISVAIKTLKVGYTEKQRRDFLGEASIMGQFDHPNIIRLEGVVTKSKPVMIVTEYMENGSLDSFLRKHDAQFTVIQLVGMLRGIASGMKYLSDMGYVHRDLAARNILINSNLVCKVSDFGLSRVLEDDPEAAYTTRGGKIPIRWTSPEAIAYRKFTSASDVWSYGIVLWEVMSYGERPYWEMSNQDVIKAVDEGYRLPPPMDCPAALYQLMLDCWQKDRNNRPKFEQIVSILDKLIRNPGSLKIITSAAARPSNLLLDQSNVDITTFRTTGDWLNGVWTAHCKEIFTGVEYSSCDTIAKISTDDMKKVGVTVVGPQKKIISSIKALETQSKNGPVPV

[2] = biological target: Ephrin type-A receptor 4 (Homo sapiens) (UniProt P54764); settings: at 1 µM
[3] = biological target: Ephrin type-A receptor 4 (Homo sapiens) (UniProt P54764); settings: at 10 µM
[4] = biological target: Ephrin type-A receptor 5 (Homo sapiens) (UniProt P54756); settings: at 1 µM
[5] = biological target: Ephrin type-A receptor 5 (Homo sapiens) (UniProt P54756); settings: at 10 µM
[6] = biological target: Ephrin type-A receptor 7 (Homo sapiens) (UniProt Q15375); settings: at 1 µM
[7] = biological target: Ephrin type-A receptor 7 (Homo sapiens) (UniProt Q15375); settings: at 10 µM
[8] = biological target: T2, Ephrin type-A receptor 8 (Homo sapiens) (UniProt P29322); settings: at 1 µM
T2 sequence (whole entry): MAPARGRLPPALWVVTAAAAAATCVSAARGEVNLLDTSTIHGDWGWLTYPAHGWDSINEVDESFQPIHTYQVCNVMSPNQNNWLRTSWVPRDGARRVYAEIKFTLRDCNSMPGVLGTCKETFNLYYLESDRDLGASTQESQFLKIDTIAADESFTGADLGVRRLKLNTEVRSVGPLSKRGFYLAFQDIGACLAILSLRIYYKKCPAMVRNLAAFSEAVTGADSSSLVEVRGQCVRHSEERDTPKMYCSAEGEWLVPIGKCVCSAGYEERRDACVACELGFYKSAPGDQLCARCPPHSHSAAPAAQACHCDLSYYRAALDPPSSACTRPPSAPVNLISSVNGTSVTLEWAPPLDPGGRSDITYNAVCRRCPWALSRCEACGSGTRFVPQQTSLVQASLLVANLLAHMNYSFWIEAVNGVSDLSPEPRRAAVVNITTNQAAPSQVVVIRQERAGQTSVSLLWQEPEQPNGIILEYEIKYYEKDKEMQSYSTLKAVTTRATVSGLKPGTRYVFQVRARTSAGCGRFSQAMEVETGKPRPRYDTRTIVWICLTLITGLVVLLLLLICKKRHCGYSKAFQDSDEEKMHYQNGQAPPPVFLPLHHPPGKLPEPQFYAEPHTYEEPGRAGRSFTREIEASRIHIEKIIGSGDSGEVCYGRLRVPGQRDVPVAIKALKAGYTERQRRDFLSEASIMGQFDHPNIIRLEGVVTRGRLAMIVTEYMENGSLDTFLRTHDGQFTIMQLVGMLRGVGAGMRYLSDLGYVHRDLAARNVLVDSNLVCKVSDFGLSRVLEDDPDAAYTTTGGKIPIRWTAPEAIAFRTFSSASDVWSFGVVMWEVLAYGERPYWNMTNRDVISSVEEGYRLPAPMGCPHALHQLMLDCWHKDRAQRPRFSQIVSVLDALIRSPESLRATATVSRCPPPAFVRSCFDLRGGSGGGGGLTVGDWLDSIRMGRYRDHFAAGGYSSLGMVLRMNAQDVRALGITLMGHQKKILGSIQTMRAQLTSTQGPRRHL

[9] = biological target: T2, Ephrin type-A receptor 8 (Homo sapiens); settings: at 10 µM
[10] = biological target: T3, Ephrin type-B receptor 1 (Homo sapiens) (UniProt P54762); settings: at 1 µM
T3 sequence (whole entry): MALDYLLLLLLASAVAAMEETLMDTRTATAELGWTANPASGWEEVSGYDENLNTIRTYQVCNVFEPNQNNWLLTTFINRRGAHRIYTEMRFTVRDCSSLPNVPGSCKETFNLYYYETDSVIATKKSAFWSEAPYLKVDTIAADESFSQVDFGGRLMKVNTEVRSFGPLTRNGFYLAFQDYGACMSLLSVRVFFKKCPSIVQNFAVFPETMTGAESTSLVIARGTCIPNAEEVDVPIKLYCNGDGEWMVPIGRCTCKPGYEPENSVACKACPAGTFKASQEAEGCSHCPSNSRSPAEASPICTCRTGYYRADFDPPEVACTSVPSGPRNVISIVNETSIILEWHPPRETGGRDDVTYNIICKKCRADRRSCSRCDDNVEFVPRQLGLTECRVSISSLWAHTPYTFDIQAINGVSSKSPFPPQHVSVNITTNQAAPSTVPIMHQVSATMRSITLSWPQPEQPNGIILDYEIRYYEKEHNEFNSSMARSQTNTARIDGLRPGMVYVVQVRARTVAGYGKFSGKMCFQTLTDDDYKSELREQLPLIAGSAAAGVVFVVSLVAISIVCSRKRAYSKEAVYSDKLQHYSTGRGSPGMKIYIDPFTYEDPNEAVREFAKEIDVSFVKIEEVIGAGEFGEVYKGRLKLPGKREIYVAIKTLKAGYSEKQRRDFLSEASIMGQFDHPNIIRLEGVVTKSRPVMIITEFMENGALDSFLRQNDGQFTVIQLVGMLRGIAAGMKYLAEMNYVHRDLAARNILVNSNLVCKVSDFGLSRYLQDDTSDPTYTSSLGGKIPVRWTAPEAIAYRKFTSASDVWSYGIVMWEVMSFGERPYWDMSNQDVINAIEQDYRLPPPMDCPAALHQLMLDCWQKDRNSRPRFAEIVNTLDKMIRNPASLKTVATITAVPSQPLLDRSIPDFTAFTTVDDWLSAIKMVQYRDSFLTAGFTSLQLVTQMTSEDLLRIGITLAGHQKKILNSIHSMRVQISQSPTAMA

Sequence of Ephrin type-A receptor 7 (Homo sapiens) (Q15375 28-998 limits assumed): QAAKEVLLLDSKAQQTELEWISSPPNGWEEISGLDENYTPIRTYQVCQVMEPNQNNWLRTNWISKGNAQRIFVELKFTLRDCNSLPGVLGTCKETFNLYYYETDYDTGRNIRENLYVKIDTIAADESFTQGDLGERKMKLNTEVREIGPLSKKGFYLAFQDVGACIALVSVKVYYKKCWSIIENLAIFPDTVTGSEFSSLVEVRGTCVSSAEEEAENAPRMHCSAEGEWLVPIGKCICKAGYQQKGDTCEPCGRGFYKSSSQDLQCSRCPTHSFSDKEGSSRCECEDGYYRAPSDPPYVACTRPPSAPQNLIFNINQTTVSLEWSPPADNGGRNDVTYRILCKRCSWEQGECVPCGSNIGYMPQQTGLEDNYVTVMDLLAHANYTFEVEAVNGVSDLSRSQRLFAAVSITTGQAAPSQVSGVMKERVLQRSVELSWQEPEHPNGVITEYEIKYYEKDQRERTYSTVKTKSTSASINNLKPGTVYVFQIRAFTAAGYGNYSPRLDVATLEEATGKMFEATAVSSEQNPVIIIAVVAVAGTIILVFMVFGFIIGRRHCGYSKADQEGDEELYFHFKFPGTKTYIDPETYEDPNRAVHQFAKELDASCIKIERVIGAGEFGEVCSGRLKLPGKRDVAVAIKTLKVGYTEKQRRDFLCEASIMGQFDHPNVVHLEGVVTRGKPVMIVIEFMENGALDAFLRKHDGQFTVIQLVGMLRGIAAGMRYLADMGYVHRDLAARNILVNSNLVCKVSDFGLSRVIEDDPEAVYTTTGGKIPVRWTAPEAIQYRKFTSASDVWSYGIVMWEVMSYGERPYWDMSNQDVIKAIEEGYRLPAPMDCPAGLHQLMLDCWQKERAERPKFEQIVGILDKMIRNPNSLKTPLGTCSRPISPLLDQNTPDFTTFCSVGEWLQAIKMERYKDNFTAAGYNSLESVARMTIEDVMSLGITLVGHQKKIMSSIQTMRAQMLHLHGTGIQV
Sequence of Ephrin type-A receptor 5 (Homo sapiens) (P54756 whole entry): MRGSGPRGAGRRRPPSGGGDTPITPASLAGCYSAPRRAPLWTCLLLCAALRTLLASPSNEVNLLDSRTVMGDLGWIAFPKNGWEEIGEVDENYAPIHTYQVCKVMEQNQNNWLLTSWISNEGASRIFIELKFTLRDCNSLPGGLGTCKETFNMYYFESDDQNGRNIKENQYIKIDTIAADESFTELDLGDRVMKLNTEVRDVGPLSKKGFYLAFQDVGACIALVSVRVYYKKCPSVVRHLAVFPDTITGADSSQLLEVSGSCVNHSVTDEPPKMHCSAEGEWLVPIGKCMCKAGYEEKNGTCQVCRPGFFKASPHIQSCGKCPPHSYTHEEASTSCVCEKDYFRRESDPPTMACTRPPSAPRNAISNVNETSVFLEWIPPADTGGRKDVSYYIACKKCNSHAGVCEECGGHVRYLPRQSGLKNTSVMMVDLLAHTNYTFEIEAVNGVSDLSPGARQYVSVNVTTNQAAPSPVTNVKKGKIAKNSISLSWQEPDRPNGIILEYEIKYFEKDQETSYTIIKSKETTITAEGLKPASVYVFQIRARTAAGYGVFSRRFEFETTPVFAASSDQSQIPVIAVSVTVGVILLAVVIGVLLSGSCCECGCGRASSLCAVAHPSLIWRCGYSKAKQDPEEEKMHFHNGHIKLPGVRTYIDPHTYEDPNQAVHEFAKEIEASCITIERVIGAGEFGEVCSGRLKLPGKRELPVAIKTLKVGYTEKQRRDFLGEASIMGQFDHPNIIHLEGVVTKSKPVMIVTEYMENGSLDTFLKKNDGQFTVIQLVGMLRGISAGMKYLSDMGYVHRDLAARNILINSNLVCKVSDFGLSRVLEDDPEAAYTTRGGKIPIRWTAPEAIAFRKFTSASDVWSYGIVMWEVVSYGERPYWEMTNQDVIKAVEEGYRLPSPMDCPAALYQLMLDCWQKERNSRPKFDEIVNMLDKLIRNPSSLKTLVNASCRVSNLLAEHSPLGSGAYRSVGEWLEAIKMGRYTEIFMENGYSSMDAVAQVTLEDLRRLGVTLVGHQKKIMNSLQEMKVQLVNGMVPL
Sequence of Ephrin type-A receptor 4 (Homo sapiens) (P54764 whole entry): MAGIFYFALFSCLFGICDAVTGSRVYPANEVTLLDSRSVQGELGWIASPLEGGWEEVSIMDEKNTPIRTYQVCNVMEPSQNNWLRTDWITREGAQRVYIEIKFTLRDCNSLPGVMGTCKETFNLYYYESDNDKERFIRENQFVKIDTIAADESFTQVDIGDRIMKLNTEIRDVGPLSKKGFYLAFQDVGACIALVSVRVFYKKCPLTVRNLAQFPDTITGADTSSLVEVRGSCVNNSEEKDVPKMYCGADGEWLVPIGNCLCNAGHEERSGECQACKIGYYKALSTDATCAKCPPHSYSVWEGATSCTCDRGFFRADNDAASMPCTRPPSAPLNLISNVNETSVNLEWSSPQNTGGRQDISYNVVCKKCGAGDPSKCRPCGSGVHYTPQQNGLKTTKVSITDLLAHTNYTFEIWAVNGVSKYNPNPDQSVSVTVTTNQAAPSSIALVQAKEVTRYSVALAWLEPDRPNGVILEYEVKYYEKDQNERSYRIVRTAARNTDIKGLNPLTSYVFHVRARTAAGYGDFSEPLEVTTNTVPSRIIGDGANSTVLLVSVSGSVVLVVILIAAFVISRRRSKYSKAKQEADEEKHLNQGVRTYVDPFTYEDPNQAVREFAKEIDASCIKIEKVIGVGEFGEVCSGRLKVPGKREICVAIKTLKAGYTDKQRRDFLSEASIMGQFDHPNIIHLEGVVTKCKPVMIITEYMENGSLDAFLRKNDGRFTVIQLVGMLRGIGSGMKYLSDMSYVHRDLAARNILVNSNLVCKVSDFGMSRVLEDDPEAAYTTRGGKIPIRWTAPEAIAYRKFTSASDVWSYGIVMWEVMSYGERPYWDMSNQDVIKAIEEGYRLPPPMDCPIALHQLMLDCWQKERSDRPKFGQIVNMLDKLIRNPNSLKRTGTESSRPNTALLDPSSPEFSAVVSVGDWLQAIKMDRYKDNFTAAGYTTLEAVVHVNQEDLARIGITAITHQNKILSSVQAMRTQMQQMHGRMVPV

Work on `O=C1NC(=O)c2cc(Nc3ccc(F)cc3)c(Nc3ccc(F)cc3)cc21` yielded a residual activity [1] of 76%, a residual activity [2] of 100% and a residual activity [3] of 83%. The residual activity [4] was 93%, the residual activity [5] was 71% and the residual activity [6] was 74%. For the same compound, the residual activity [7] was 21%, the residual activity [8] was 87% and the residual activity [9] was 56%. For the same compound, the residual activity [10] was 82%.
